# Results filed as inconclusive are left out. Values without a mark were called inactive. The source made the active and inactive calls. Unless noted, the call rests on the fitted dose curve.
# Assay: P-glycoprotein substrates identified in KB-8-5-11 adenocarcinoma cell line, qHTS therapeutic library screen (AID 1346987; active means well fitted inhibition curve with a large enough effect; further: nearly all actives have a fitted effect of over 65% in size)
# Conditions: KB-8-5-11 (P-gp overexpressing) viability, CellTiter-Glo, 72 h; series mostly up to 44.5 µM; activity change, negative = cytotoxicity: at the top concentration
# Summary of the method: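 KB-8-5-11, a colchicine-selected P-gp-overexpressing KB-3-1 subline, was grown without colchicine for the assay. Cells were seeded at 500 cells/well, dosed in concentration-response and incubated 72 h at 37 degree C, 5% CO2. Viability was read by CellTiter-Glo luminescence.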
# On the % scale 0 is the no-effect control and ±100 the full control effect.
SMILES,Potency,"activity change, negative = cytotoxicity"
CCn1cc(C(=O)O)c(=O)c2ccc(C)nc21,inactive,
O=C1NCC2(CCN(CCc3ccccc3)CC2)O1,,16.9%
CCN(CC)CCNC(=O)c1ccc(N)cc1,inactive,

# Assay: Natriuretic polypeptide receptor (hNpr1) antagonism - Pilot counterscreen GloSensor control cell line (AID 1347045)
# Conditions: HEK293 cGMP GloSensor cells, SNP-stimulated luminescence, 20 min; series mostly up to 38.3 µM; activity change, negative = inhibition: at the top concentration
# Summary of the method: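 HEK293 cGMP GloSensor cells preloaded 2 h with 2% GloSensor reagent, then compound 30 min before baseline luminescence read. Stimulated with 50 uM sodium nitroprusside, 20 min at room temperature, then read again; counterscreen for Npr1 antagonism.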
SMILES,"activity change, negative = inhibition",Potency
CCCNC(=O)NS(=O)(=O)c1ccc(Cl)cc1,-4.09%,
CN(C)CCC(c1ccccc1)c1ccccn1 (configuration not stated),-4.75%,
CCN(CC)C(=O)c1ccc(O)c(OC)c1,0.74%,
C[N+](C)(C)CCCCCC[N+](C)(C)C,,inactive
CC(=O)N[C@@H](CS)C(=O)O,10.1%,
CCN(CC)CCOC(=O)c1ccc(N)cc1,6.17%,
CC1=C(/C=C/C(C)=C/C=C/C(C)=C/C(=O)Nc2ccc(O)cc2)C(C)(C)CCC1,-11.2%,
COc1ccccc1N1CCN(CCCNc2cc(=O)n(C)c(=O)n2C)CC1,-12.8%,
CC(C)NCC(O)COc1cccc2[nH]ccc12 (configuration not stated),2.32%,
O=C(NCCN1CCOCC1)c1ccc(Cl)cc1,-9.19%,
CC(=O)c1ccc(S(=O)(=O)NC(=O)NC2CCCCC2)cc1,15.1%,
O=C(O)CCc1nc(-c2ccccc2)c(-c2ccccc2)o1,6.12%,
NCCS,1.15%,
CCN1CCC[C@H]1CNC(=O)c1cc(S(N)(=O)=O)ccc1OC,5.88%,
O=C1NC(=O)C(c2ccccc2)(c2ccccc2)N1,,inactive
CCn1cc(C(=O)O)c(=O)c2ccc(C)nc21,-2.64%,
O=C1NCC2(CCN(CCc3ccccc3)CC2)O1,-1.18%,
Clc1ccc(Cn2c(CN3CCCC3)nc3ccccc32)cc1,18.2%,
CCN(CC)CCNC(=O)c1ccc(N)cc1,2.86%,

# Reference: PubChem BioAssay (NCATS)
